Source: ChEMBL document CHEMBL1961873, “Compounds: GSK PKIS; Assays: Nanosyn kinase panel” (2012)

What was measured:
[1] = target: Calcium/calmodulin-dependent protein kinase type II subunit alpha (Homo sapiens) (UniProt Q9UQM7); settings: at 1 µM;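 also: reported value is a mean percent inhibition of CAMK2A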
[2] = target: Calcium/calmodulin-dependent protein kinase type II subunit delta (Homo sapiens) (UniProt Q13557); settings: at 0.1 µM
[3] = target: Calcium/calmodulin-dependent protein kinase type II subunit delta (Homo sapiens) (UniProt Q13557); settings: at 1 µM
[4] = target: T1, Calcium/calmodulin-dependent protein kinase type IV (Homo sapiens) (UniProt Q16566); settings: at 0.1 µM
T1 sequence (whole entry): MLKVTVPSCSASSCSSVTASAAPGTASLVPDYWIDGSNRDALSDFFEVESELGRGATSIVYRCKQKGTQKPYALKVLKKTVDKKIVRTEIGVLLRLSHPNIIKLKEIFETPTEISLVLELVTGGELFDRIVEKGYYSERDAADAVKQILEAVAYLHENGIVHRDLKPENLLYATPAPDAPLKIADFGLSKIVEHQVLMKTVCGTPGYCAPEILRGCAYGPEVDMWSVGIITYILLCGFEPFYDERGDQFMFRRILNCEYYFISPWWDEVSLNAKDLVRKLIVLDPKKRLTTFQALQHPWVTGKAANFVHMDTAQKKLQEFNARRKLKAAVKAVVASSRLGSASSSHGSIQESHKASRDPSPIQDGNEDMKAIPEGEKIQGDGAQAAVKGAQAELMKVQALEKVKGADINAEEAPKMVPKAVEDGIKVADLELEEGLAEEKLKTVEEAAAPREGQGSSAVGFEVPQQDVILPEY

[5] = target: T1, Calcium/calmodulin-dependent protein kinase type IV (Homo sapiens); settings: at 1 µM
[6] = target: T2, Serine/threonine-protein kinase Chk1 (Homo sapiens) (UniProt O14757); settings: at 0.1 µM
T2 sequence (whole entry): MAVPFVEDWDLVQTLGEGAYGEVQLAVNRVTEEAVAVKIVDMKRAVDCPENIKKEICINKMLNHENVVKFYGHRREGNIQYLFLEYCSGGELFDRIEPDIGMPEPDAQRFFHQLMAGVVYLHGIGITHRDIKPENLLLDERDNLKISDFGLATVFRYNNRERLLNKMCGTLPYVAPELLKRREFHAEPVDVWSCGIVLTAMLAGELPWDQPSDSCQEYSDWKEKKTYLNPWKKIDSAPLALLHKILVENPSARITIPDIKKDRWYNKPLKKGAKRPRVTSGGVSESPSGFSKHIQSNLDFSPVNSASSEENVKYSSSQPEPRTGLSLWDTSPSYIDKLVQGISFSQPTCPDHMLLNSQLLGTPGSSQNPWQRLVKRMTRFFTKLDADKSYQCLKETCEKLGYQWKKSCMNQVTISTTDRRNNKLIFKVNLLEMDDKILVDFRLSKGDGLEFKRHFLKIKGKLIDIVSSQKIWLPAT

[7] = target: T2, Serine/threonine-protein kinase Chk1 (Homo sapiens); settings: at 1 µM
[8] = target: Serine/threonine-protein kinase Chk2 (Homo sapiens) (UniProt O96017); settings: at 0.1 µM
[9] = target: Serine/threonine-protein kinase Chk2 (Homo sapiens) (UniProt O96017); settings: at 1 µM
[10] = target: Death-associated protein kinase 1 (Homo sapiens) (UniProt P53355); settings: at 0.1 µM
Sequence of Death-associated protein kinase 1 (Homo sapiens) (P53355 whole entry, looked up): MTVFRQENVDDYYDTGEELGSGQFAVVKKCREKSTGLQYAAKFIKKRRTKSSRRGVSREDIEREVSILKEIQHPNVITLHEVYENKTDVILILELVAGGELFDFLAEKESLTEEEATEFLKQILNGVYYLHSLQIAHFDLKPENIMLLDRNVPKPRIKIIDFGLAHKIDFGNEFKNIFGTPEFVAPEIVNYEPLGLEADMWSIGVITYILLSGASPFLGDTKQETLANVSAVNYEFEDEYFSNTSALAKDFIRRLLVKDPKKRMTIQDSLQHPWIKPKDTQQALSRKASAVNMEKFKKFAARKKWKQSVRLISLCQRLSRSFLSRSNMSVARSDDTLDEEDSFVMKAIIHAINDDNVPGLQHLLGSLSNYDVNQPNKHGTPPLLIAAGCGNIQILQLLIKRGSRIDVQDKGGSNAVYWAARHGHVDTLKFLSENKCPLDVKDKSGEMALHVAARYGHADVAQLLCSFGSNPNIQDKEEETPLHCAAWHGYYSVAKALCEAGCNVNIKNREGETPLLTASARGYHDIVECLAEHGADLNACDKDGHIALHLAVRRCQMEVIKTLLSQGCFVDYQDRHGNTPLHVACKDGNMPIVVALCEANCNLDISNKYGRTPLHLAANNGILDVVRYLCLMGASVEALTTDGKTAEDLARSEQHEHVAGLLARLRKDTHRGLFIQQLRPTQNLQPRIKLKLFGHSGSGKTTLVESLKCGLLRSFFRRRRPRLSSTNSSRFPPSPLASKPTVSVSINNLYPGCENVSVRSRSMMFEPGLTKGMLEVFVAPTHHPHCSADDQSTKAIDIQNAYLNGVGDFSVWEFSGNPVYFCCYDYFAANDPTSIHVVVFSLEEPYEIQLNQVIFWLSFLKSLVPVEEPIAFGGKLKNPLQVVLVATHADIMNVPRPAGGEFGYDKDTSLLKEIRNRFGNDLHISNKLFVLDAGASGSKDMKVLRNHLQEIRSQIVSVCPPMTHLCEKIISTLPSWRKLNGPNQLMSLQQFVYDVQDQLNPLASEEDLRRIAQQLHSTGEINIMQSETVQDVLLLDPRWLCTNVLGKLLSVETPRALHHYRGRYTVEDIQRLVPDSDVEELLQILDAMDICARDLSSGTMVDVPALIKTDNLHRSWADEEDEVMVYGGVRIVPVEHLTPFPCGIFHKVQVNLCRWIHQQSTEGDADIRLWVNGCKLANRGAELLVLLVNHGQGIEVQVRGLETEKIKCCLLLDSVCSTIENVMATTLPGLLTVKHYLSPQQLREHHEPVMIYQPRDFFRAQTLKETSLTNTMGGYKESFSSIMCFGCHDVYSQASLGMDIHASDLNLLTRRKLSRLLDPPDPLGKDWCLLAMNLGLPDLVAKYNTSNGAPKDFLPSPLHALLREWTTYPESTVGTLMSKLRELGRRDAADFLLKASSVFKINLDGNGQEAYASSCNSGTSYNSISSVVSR

[11] = target: Death-associated protein kinase 1 (Homo sapiens) (UniProt P53355); settings: at 1 µM
[12] = target: T3, Serine/threonine-protein kinase DCLK2 (Homo sapiens) (UniProt Q8N568); settings: at 0.1 µM
T3 sequence (whole entry): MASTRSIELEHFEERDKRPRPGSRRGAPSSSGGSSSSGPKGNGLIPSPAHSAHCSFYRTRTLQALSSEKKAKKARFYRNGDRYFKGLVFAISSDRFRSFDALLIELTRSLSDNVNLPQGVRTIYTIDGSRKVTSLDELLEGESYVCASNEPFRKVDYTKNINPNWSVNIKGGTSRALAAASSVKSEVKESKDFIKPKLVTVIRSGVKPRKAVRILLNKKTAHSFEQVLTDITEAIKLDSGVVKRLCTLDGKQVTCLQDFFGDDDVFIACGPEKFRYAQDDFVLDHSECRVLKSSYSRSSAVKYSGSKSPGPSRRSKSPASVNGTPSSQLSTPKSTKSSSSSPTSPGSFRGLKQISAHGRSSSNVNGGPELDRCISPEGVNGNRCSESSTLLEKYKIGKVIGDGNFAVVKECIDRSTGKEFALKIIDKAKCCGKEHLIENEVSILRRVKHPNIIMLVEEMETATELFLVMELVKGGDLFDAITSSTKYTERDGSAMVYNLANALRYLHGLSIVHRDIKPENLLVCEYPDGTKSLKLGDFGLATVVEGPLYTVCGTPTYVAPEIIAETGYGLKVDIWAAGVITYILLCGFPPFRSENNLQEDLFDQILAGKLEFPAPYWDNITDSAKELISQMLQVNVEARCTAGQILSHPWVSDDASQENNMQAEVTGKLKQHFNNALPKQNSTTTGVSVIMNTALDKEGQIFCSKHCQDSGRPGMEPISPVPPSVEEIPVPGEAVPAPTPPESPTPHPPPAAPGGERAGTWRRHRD

[13] = target: T3, Serine/threonine-protein kinase DCLK2 (Homo sapiens); settings: at 1 µM
[14] = target: MAP kinase-activated protein kinase 2 (Homo sapiens) (UniProt P49137); settings: at 0.1 µM
Sequence of MAP kinase-activated protein kinase 2 (Homo sapiens) (P49137 whole entry, looked up): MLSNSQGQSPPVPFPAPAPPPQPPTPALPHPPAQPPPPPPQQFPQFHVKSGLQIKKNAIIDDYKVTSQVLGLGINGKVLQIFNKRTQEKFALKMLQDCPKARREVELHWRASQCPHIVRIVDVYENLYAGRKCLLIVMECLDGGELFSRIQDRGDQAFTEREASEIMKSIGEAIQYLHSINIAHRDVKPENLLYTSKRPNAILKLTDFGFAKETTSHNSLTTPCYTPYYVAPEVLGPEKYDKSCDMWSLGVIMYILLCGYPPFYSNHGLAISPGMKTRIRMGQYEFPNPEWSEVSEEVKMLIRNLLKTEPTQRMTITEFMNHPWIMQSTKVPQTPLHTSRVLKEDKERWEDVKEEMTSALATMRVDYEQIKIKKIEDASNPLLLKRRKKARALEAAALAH

[15] = target: MAP kinase-activated protein kinase 2 (Homo sapiens) (UniProt P49137); settings: at 1 µM
[16] = target: MAP kinase-activated protein kinase 3 (Homo sapiens) (UniProt Q16644); settings: at 0.1 µM
Sequence of MAP kinase-activated protein kinase 3 (Homo sapiens) (Q16644 whole entry, looked up): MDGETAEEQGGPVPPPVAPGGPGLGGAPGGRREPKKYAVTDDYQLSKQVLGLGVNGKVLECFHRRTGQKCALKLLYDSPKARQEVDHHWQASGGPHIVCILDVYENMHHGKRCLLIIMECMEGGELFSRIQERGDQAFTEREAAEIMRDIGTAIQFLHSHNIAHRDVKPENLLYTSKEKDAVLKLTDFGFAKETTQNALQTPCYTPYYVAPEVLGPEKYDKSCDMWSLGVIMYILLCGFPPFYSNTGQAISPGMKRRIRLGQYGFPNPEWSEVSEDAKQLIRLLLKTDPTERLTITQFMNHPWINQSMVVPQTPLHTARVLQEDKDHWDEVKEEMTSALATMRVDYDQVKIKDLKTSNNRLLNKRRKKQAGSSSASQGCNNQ

[17] = target: MAP kinase-activated protein kinase 3 (Homo sapiens) (UniProt Q16644); settings: at 1 µM
[18] = target: Serine/threonine-protein kinase MARK1 (Homo sapiens) (UniProt Q9P0L2); settings: at 0.1 µM
Sequence of Serine/threonine-protein kinase MARK1 (Homo sapiens) (Q9P0L2 whole entry, looked up): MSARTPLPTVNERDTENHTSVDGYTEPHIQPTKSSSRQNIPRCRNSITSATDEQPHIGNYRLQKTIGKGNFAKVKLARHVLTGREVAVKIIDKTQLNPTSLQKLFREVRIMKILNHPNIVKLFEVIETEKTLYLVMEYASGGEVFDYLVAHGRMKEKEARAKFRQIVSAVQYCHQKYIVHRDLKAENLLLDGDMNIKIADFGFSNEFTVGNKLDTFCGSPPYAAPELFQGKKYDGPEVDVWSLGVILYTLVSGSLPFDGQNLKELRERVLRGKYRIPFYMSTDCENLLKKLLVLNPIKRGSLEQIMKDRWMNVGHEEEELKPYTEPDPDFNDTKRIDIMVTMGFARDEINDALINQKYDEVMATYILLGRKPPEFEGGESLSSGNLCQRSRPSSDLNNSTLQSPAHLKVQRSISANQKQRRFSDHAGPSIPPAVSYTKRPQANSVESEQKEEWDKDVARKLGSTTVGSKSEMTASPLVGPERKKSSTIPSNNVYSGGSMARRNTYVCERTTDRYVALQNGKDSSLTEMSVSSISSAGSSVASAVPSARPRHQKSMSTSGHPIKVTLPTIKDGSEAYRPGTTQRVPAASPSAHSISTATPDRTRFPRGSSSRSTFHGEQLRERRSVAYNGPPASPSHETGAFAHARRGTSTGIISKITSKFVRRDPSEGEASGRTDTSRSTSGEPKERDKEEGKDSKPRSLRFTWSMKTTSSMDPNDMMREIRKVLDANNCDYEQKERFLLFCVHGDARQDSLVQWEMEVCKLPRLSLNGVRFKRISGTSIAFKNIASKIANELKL

[19] = target: Serine/threonine-protein kinase MARK1 (Homo sapiens) (UniProt Q9P0L2); settings: at 1 µM
[20] = target: MAP/microtubule affinity-regulating kinase 3 (Homo sapiens) (UniProt P27448); settings: at 0.1 µM;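 also: mean percent inhibition of MARK3 kinase activity, measured within the GSK PKIS screening panel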
Sequence of MAP/microtubule affinity-regulating kinase 3 (Homo sapiens) (P27448 whole entry, looked up): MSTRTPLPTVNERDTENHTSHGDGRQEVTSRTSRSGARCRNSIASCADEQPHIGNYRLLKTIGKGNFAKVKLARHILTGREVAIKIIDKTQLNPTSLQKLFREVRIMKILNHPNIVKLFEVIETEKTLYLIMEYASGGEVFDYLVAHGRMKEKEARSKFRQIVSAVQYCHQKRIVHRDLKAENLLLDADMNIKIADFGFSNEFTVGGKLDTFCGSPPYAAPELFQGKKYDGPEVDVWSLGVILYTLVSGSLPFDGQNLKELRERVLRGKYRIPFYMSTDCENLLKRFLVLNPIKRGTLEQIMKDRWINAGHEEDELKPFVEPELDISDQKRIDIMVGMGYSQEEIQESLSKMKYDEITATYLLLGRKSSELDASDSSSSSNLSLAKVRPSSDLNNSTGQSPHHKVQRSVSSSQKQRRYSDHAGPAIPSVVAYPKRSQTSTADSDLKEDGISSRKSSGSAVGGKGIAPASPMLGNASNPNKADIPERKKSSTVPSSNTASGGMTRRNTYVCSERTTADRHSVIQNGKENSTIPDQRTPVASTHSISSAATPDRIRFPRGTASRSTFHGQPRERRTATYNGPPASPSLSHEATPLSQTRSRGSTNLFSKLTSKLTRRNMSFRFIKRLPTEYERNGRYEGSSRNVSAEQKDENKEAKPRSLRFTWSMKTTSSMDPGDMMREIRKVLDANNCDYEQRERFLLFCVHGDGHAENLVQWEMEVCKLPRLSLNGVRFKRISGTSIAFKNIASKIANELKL

Sequence of Calcium/calmodulin-dependent protein kinase type II subunit alpha (Homo sapiens) (Q9UQM7 whole entry): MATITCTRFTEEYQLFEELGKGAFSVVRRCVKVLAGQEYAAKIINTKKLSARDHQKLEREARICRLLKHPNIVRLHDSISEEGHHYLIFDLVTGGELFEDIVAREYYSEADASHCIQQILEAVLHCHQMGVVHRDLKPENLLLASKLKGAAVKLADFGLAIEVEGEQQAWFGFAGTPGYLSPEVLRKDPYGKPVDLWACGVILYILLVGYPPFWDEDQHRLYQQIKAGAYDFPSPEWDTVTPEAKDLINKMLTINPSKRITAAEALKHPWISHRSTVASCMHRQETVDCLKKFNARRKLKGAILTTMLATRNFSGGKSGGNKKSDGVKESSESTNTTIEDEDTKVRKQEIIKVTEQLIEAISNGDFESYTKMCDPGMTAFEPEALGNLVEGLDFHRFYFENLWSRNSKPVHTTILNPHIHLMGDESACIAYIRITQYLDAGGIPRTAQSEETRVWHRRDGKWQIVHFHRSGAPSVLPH
Sequence of Calcium/calmodulin-dependent protein kinase type II subunit delta (Homo sapiens) (Q13557 whole entry): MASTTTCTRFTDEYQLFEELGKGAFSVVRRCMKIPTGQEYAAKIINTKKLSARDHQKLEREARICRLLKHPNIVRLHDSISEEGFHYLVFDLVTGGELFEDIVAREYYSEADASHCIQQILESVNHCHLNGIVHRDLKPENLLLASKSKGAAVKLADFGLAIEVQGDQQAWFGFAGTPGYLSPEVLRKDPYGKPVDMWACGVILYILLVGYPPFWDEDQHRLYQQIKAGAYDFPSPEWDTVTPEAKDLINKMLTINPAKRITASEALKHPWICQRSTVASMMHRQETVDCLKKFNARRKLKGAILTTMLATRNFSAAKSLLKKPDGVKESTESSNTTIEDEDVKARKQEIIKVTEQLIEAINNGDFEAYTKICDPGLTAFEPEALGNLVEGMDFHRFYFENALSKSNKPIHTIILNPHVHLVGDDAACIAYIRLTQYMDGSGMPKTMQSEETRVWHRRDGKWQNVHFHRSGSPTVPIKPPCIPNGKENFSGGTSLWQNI

Structure (SMILES) | inhibition [1] | inhibition [2] | inhibition [3] | inhibition [4] | inhibition [5] | inhibition [6] | inhibition [7] | inhibition [8] | inhibition [9] | inhibition [10] | inhibition [11] | inhibition [12] | inhibition [13] | inhibition [14] | inhibition [15] | inhibition [16] | inhibition [17] | inhibition [18] | inhibition [19] | inhibition [20]
Nc1nccc(C#Cc2cncnc2Nc2ccc(OCc3cccc(F)c3)c(Cl)c2)n1 | 5.08% | 8.4% | 8.79% | -0.4% | 0.61% | 1.22% | 7.61% | 2.66% | 5.77% | 3.9% | 5.3% | 1.36% | 0.82% | 1.66% | 1.43% | 2.38% | 4.95% | 5.72% | 10.4% | 4.09%
Nc1nccc(-c2c(-c3ccc(F)cc3)nn3cc(C(F)(F)F)ccc23)n1 | -1.99% | 0.49% | -0.48% | -0.17% | -1% | -1.52% | -2.44% | 0.02% | -0.27% | 2.24% | 1.3% | -1.79% | -1.22% | -0.92% | -1.14% | 5.47% | 19.9% | -0.24% | -0.05% | -0.09%
[O-][S+]1CCN(Cc2ccc(-c3ccc4ncnc(Nc5ccc(OCc6ccccc6)c(Cl)c5)c4c3)o2)CC1 | -1.1% | 0.81% | 1.03% | -1.57% | -1.23% | 3.06% | -0.08% | 1.32% | 2.85% | 1.85% | 0.97% | 0.43% | 1.8% | 1% | 0.44% | 6.01% | 8.71% | 1.37% | 2.21% | -0.92%
Cc1cc(O)cc(C)c1/C=C/c1cncc(C(=O)N(C)C)c1 | 3.57% | 3.56% | 4.04% | 2.13% | 0.97% | 5.84% | 2.96% | -0.15% | 0.11% | 3.93% | 5.28% | 3.47% | 0.19% | 0.52% | 0.82% | 0.87% | 1.23% | 1.15% | 1.29% | 2.67%
COc1cc(/C=N/Nc2ncnc3c2cnn3C(C)C)ccc1O | 0.99% | 0.75% | 3.93% | 0.62% | -1.97% | 3.18% | 4.84% | 0.04% | 1.88% | 1.63% | 0.9% | 2.33% | 1.29% | 0.78% | 0.4% | 0.97% | 0.08% | 2.39% | 4.77% | 0.28%
